# Source: PubChem BioAssay (National Center for Advancing Translational Sciences (NCATS))
# FH mod: Identification of activators of human fumarate hydratase by quantitative high-throughput screening; FH coupled MDH/diaphorase resazurin fluorescence, 15 min; 0.22% of 54,000 active; Fumarate hydratase, mitochondrial (Homo sapiens), P07954; Potency, µM (titrated, usually from 79.9 µM), for inactives: at the top dose activity change, negative = inhibition, usual class: inhibitors; note: potency is the fitted concentration of half-maximal effect; % is set by controls: 0 for no effect and ±100 for the full control effect; the screen sought activators but most active calls are inhibition curves; nearly all actives have a fitted effect of over 45% in size
# Target sequence (P07954 whole entry, looked up): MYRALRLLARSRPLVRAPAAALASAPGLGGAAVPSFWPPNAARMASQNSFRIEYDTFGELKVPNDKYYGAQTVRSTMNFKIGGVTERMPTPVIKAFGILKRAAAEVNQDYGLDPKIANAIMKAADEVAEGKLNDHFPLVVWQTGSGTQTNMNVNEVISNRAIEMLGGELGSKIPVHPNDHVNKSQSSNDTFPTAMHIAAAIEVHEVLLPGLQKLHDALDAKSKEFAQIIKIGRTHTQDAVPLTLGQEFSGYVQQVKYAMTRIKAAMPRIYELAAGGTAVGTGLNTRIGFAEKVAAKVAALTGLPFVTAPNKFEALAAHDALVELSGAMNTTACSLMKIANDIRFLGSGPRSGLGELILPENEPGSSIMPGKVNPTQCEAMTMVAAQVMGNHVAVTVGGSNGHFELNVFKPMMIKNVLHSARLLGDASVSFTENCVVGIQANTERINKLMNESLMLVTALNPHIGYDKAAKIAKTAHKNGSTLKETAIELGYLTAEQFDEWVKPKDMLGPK
# GALC G270D up: A Novel Cell-Based Assay to Identify Small Molecules for B -Galactocerebrosidase; P54803; 145M-Twi-hGALC-G270D cells, HMU-beta-Gal fluorescence, 48 h; Potency, µM (top dose mostly 57.5 µM), usual class: activators; 0.1% of 45,000 active; note: potency is the fitted concentration of half-maximal effect; 0% is about no effect; nearly all actives have a fitted effect of over 65% in size
#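 qHTS, 1536-well; 145M-Twi-hGALC-G270D cells (WT line also made) in DMEM/F12 + 10% FBS; compound incubation on live cells; HMU-β-gal 0.1 mM final, pH 5.2, NaTC; carbonate stop; fluorescence increase = enhanced residual activity.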
# B2AR arrestin ag: qHTS assay of beta-arrestin-biased ligands of beta2-adrenergic receptor: NCGC Sytravon Library Screen; 44,000 tested, under 10 active; Beta-2 adrenergic receptor (Homo sapiens), P07550; AID 1347077, 2019; Potency, µM (series often up to 46.1 µM), most hits filed as activators; HTLA Tango cells, beta-arrestin recruitment, luciferase luminescence, 18 h;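 note: potency is the fitted concentration of half-maximal effect; 0% = DMSO and full agonism = EC100 isoproterenol or metaproterenol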
#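 Ligand-induced beta-arrestin recruitment to recombinant beta2-AR is measured via a tTA-driven luciferase reporter in Tango cells after 18 hr compound exposure at 37 degrees C. Concentrations span up to 46 microM.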
# GALK inhibitor: qHTS Assay for Inhibitors of Human Galactokinase (GALK): NCGC Sytravon Library Screen | P51570 | recombinant GALK, Kinase-Glo ATP luminescence, 1 h | Potency, µM (doses to about 57.5 µM), inactives show at the highest dose activity, negative = inhibition, usual class: inhibitors | 44,000 tested, under 10 active | AID 1347072, 2019;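 note: plate controls were full GALK reaction for no effect and reaction lacking GALK for full effect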
#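 Luminescent ATP-depletion readout (Kinase-Glo Plus, 10 min) after 1 h RT reaction of 5 nM GALK, 35 uM ATP, 100 uM galactose, pH 8.0 HEPES buffer. Decreased kinase activity scored as inhibition.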
# PTAP-TSG101 blk: qHTS Validation Assay for Inhibitors of HIV-1 Budding by Blocking the Interaction of PTAP/TSG101: Sytravon Library Screen. Tumor susceptibility gene 101 protein (Homo sapiens), Q99816. Fluorescence polarization, FITC-PTAP peptide/Tsg101, 20 min. Potency, µM (titrated, usually from 115 µM), most hits filed as inhibitors. 44,000 tested, under 10 active; note: potency is the fitted concentration of half-maximal effect; 0% is about no effect
#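 FITC-labeled PTAP peptide (50 nM final) binding to Tsg101 binding domain (10 uM final) read by fluorescence polarization after 20 min at r.t. in HEPES pH 7.5 buffer. Actives by CRC class, <25 µM.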
# GPR32 ag: qHTS for Agonists of Human Resolvin D1 Receptor DRV1 | Probable G-protein coupled receptor 32 (Homo sapiens), O75388 | CHO-K1 GPR32 beta-arrestin PathHunter luminescence, 90 min; zero percent set by DMSO-only wells | activation, % at 76.9 µM | 2.5% of 48,000 active;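 active = activation of at least 60% and not above a set upper limit, about 1 call in 100 departs from these limits; inconclusive = activation of 40% to 60%, or above that upper limit; inactive = activation under 40%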; note: 0% is about no effect
#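 Agonism was scored as beta-arrestin recruitment to ProLink-fused GPR32 in stably transfected CHO-K1 cells, giving a chemiluminescent beta-Gal signal; compounds were incubated 90 min at 37 °C.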
# Active calls of the source: *; i = inactive; ? = inconclusive; nt = no result given; ! = not confirmed by another sample; [ ] = remark or other dose. Shown are actives, neighbours in structure and some others; about 2.8% of the full set was active somewhere. Unless noted, calls come from the whole dose curve; as a rule, active = well fitted curve in the direction sought with a large enough effect; inconclusive = small, poorly fitted or top-dose-only effect, or another doubt; inactive = no such curve, though single readings can be large; an effect the other way counts as inactive or inconclusive.
SMILES,FH mod,GALC G270D up,B2AR arrestin ag,GALK inhibitor,PTAP-TSG101 blk,GPR32 ag
COC(=O)C1=CO[C@@H](O[C@@H]2O[C@H](CO[C@@H]3O[C@H](CO)[C@@H](O)[C@H](O)[C@H]3O)[C@@H](O)[C@H](O)[C@H]2O)[C@@H]2C(CO)=CC[C@H]12,6%[53.3 µM],nt,nt,nt,nt,nt
Cc1nc2cccnc2n1C1CCN(C(=O)Nc2ccc(Cl)cc2)CC1,-9%,i,i,-4%,i,88*
COc1ccc(NC(=O)[C@H]2O[C@@H]3OC(C)(C)O[C@@H]3[C@H]3OC(C)(C)O[C@H]32)c(OC)c1,-6%,i,i,7%,i,97*
C[C@@H]1O[C@@H](O[C@H]2[C@H](O)[C@@H](C(=O)O)O[C@@H](O[C@H]3CC[C@@]4(C)C(CC[C@]5(C)C4CC=C4C6CC(C)(C)CC[C@]6(C(=O)O)CC[C@]45C)C3(C)C)[C@@H]2O[C@@H]2O[C@H](CO)[C@@H](O)[C@H](O)[C@H]2O)[C@H](O)[C@H](O)[C@H]1O (some centres undefined),-9%[20.6 µM],nt,nt,nt,nt,nt
CCC(=O)N1CCc2cc(S(=O)(=O)N(C)c3cccc(C)c3)ccc21,-10%,i,i,2%,i,63*
COc1ccc2c(C)c(CCC(=O)NCCc3ccc(OC)c(OC)c3)c(=O)oc2c1,nt,nt,i,0%,i,68*
CCC(CC)C(=O)Nc1cc(-c2ccccc2F)nn1-c1ccccc1,0%,i,i,0%,i,-18
CCOc1ccc(-c2csc3ncnc(Nc4cccc(O)c4)c23)cc1,?,i,i,2%,i,?
CCOC(=O)c1c(N)n(-c2ccc(CC)cc2)c2nc3ccccc3nc12,-1%,i,i,1%,i,3
Cc1cc(N2CCN(C)CC2)nc2ccc(NC(=O)Nc3ccccc3Br)cc12,-16%,i,i,1%,i,103*
COCCCNC(=O)c1ccc(-c2nc(CS(=O)(=O)c3ccc(C)cc3)c(C)o2)cc1,nt,nt,i,0%,i,7
Cc1ccc(Cl)cc1NC(=O)CSc1nc(C)c(C)c(C)c1C#N,-1%,i,i,8%,i,115*
COc1ccc(C2=CC(c3ccccc3F)n3ncc(C(=O)Nc4ccc(C)cc4)c3N2)cc1 (centres undefined),-31%,i,i,-2%,i,-5
Cc1[nH]c(/C=C2\C(=O)Nc3ccccc32)c(C)c1CCC(=O)O,0%,nt,nt,nt,nt,nt
O=c1cc[nH]c(=O)[nH]1,1%[53.3 µM],i,nt,nt,nt,45
COC(=O)c1ccc2c(c1)[nH]c1ncnc(NCCCN3CCCCC3)c12,-5%,nt,nt,nt,nt,nt
O=C(Nc1cc(Cl)cc(Cl)c1)c1ccc(F)c(S(=O)(=O)NC2CCCCC2)c1,-21%,i,i,-1%,i,69*
CC(C)CCNc1ncnc2c1cnn2-c1cccc(Cl)c1,-5%,i,i,1%,i,92*
O=C(CSc1ncc(CO)n1Cc1ccccc1)Nc1ccc(C(F)(F)F)cc1,-24%,i,i,5%,i,118*
Cc1ccc(NC(=O)Nc2ccc3nc(N4CCN(C)CC4)cc(C)c3c2)cc1C,1%,i,i,2%,i,?
CC(=O)O[C@H]1[C@H](C)[C@@H](O)[C@H]2[C@@H]1C=C(C(=O)O)[C@H]1C[C@@H]3[C@H]([C@H]21)[C@H]1C(=O)O[C@@H]2CC[C@@]3(C)O[C@]1(O)[C@@H]2C,7%[53.3 µM],nt,nt,nt,nt,nt
COC(=O)c1ccc(NC(=O)CN2C(=O)c3cccc4cccc2c34)cc1,-32%,i,i,0%,i,5
N[C@@H](CC(=O)N1CCn2c(nnc2C(F)(F)F)C1)Cc1[nH]nc2c(F)c(F)ccc12,6%,nt,nt,nt,nt,nt
Cc1c(C(=O)OC2CCCCCC2)[nH]c2c1C(=O)CC(c1ccccc1)C2 (centres undefined),1%,i,i,-12%,i,79*
